Measurements published in PubChem BioAssay AID602144 (Vanderbilt Specialized Chemistry Center, 2011).
Activity calls are given as the source filed them. Rule as the data show it: active = remaining activity below about 50%; inactive = the rest.

These compounds were tested against Phospholipase D1 (Homo sapiens) (UniProt Q13393) (assay: cellular phospholipase D1 activity inhibition – Calu-1 cells, single concentration (AID 602144;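 also: tested at 200 nM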)). Details: cellular PLD1 activity, active compounds read low.
Chain of Phospholipase D1 (Homo sapiens) (Q13393 whole entry, looked up): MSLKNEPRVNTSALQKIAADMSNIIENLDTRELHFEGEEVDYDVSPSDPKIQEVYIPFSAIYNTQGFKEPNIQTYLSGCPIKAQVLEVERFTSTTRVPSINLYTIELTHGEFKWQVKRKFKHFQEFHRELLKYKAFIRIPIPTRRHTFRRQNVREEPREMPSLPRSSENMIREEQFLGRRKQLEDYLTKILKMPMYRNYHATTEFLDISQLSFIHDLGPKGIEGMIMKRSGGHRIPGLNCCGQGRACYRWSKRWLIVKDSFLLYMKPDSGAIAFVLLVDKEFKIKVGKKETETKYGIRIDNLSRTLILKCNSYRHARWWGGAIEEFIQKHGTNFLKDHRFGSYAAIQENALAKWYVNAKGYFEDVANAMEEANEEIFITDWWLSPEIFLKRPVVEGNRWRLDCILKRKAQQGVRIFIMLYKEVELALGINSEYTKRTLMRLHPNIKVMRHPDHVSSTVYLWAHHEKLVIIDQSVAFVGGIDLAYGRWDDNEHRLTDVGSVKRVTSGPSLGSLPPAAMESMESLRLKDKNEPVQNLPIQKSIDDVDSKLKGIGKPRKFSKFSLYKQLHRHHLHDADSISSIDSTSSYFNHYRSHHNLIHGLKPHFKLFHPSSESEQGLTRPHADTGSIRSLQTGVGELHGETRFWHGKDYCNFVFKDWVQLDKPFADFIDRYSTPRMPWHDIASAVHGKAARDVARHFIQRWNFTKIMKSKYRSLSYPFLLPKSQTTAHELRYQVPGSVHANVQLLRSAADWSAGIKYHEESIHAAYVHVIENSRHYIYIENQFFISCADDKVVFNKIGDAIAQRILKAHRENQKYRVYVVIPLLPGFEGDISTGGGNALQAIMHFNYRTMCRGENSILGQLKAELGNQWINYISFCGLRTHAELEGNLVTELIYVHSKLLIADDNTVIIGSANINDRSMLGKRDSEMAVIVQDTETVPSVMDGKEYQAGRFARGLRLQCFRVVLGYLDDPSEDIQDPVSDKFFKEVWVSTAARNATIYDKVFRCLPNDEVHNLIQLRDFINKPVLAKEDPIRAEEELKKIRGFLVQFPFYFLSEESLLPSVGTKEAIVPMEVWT
Chain of Phospholipase D1 (Homo sapiens) (Q13393 whole entry, looked up): as above

SMILES | remaining activity
Nc1ccc(C(=O)NCCN2CCC(n3c(=O)[nH]c4ccccc43)CC2)cc1OC(F)(F)F | 72.6% (inactive)
C[C@@H](CN1CCC(n2c(=O)[nH]c3ccc(F)cc32)CC1)NC(=O)c1ccc(F)c(F)c1 | 13.7% (active)
Cn1c(=O)n(C2CCN(CCNC(=O)c3ccc4ccccc4c3)CC2)c2ccccc21 | 71.6% (inactive)
O=C(Cc1ccc2ccccc2c1)NCCN1CCC(n2c(=O)[nH]c3ccccc32)CC1 | 87.7% (inactive)
C[C@@H](CN1CCC(n2c(=O)[nH]c3ccccc32)CC1)NC(=O)c1ccco1 | 41.7% (active)
O=C(NCCN1CCN(c2ccncc2)CC1)c1cc2ccccc2s1 | 147% (inactive)
CC(=O)c1cccc(NC(=O)NCCN2CCC(n3c(=O)[nH]c4ccccc43)CC2)c1 | 137% (inactive)
O=C1c2ccccc2C(=O)N1CCCNc1cccc(F)c1 | 166% (inactive)
O=C(NCCN1CCC(n2c(=O)[nH]c3cc(I)ccc32)CC1)C1CC1c1ccccc1 (stereo unspecified) | 16.1% (active)
O=C(NCCN1CCC(n2c(=O)[nH]c3ccccc32)CC1)c1cc2ccccc2c2ccccc12 | 7.23% (active)
O=C(NCCN1CCC(n2c(=O)[nH]c3ccccc32)CC1)c1cccc2cccnc12 | 30.7% (active)
C[C@@H](CN1CCC(n2c(=O)[nH]c3ccccc32)CC1)NC(=O)c1cc2cc(F)ccc2[nH]1 | 30.1% (active)
O=C(NCCN1CCC(n2c(=O)[nH]c3ccccc32)CC1)N1c2ccccc2Sc2ccccc21 | 89.7% (inactive)
O=C(c1ccc2ccccc2c1)N1CCC2(CC1)C(=O)NCN2c1ccccc1 | 113% (inactive)
C=CCCCCCCCCC(=O)NCCN1CCC(n2c(=O)[nH]c3ccccc32)CC1 | 81.3% (inactive)
O=C(NCCN1CCC(n2c(=O)[nH]c3ccc(F)cc32)CC1)c1ccc(C(F)(F)F)cc1 | 19.1% (active)
C[C@H](CN1CCC2(CC1)CNc1ccccc12)NC(=O)c1ccc2ccccc2c1 | 34.6% (active)
COc1ccc2c(c1)c(CC(=O)NCCN1CCC(n3c(=O)[nH]c4ccccc43)CC1)c(C)n2C(=O)c1ccc(Cl)cc1 | 98.1% (inactive)
CC(C)[C@@H](CN1CCC(n2c(=O)[nH]c3ccccc32)CC1)NC(=O)c1ccc2ccccc2c1 | 84.6% (inactive)
O=C(NCCN1CCC2(CCc3ccccc32)CC1)c1ccc2ccccc2c1 | 124% (inactive)
COc1cccc(N2CCN(CCNC(=O)c3ccc(C)cc3)CC2)c1 | 84.8% (inactive)
O=C(NCCN1CCN(c2ccncc2)CC1)c1ccccc1-c1ccccc1 | 147% (inactive)
O=c1[nH]c2ccccc2n1C1CCN(CCNC(=S)Nc2cccc3ccccc23)CC1 | 152% (inactive)
C[C@@H](CN1CCC(n2c(=O)[nH]c3cc(Br)ccc32)CC1)NC(=O)c1ccc(F)cc1 | 16.1% (active)
C[C@@H](CN1CCC(n2c(=O)[nH]c3ccccc32)CC1)NC(=O)c1ccc(C(F)(F)F)cc1 | 36.5% (active)
O=C(NCCN1CCC(n2c(=O)[nH]c3ccccc32)CC1)C1CCCCCC1 | 98.9% (inactive)
